Out of some 52,000 compounds screened, about 1,700 (3.3%) were called active. The full list was thinned out, with actives kept by preference. Unmarked numbers belong to inactive results. No stated cut-off is given here; in the data, active means survival mostly below about 52% (no sharp cut-off); inactive means mostly above about 56%.
system: Wild type; assay: growth inhibition of S. aureus wild type versus tarO mutant, primary screen, teichoic acid synthesis inhibitors, RN4220, OD600 (AID 463173); settings: S. aureus RN4220 wild type/DeltatarO growth, OD600, 18 h, hits give low values, screened at 18.75 µg/mL (by protocol)

SMILES | survival
CCCc1nc2sc3c(N4CCC(C)CC4)ncnc3c2c2c1CCCC2 | 75%
Cc1cc(C)cc(-n2nnc(-c3nsc(NC(=O)c4ccccc4Cl)n3)c2C)c1 | 49%
CCOc1ccccc1NC(=O)c1cc2ccc3cccnc3c2[nH]1 | 10% (active)
COc1ccc(CNC(=O)CCc2c(C)nc3nc(CNC(=O)OC(C)(C)C)nn3c2C)cc1 | 77%
Cc1cccc(N2CCN(S(=O)(=O)c3cn(C)c(C)n3)CC2)c1C | -3% (active)
Cc1cccc(OCC(=O)N(Cc2cccs2)c2ccc(Cl)cc2)c1C | 79%
Cc1sc2c(c1C)c(=O)n(Cc1ccccc1)c(=O)n2CC(=O)N(C)c1ccccc1 | 89%
Cc1oc2ncn(C)c(=O)c2c1C(=O)N1CCN(c2cccc(C(F)(F)F)c2)CC1 | 82%
Cc1oc2ccc(O)c(CN3CCCC(C)C3)c2c1C(=O)Nc1ccccc1 (stereo unspecified) | 91%
CCn1c2ccccc2c2cc(CN3CCN(Cc4cccc(Cl)c4)CC3)ccc21 | 0% (active)
O=C1N(Cc2ccccc2)c2ccc(Cl)cc2C1(O)c1c[nH]c2ccccc12 (stereo unspecified) | 53%
COc1ccccc1N1CCN(c2ncnc3c2c(-c2ccccc2)cn3-c2cccc(Cl)c2)CC1 | 74%
CCSc1oc(-c2ccc(F)cc2)nc1S(=O)(=O)c1ccc(C)cc1 | 41%
CS(=O)(=O)c1ccc(-c2nnc(NC(=O)c3ccc4c(c3)OCCO4)o2)cc1 | 75%
Cc1ccc(CCNC(=O)C2COc3ccccc3C2)cc1 (stereo unspecified) | 88%
CCCCNC(=O)C1CCN(S(=O)(=O)CCC)CC1 | 83%
CC(=O)N1c2c(cc(Br)cc2S(=O)(=O)N2CCN(c3cc(C)ccc3C)CC2)CC1C (stereo unspecified) | 72%
COc1cccc(OCC(=O)NC2CC(=O)N(c3cccc(OC)c3)C2)c1 (stereo unspecified) | 124%
COc1cccc(NC(=O)CCc2nc3c(C)nn(-c4ccc(C)cc4)c3n(C)c2=O)c1 | 72%

SMILES | survival
COc1cc(Cl)c(C)cc1NC(=O)c1cc2ccc3cccnc3c2[nH]1 | 73%
CCCN(C(=O)CCn1cnc2onc(-c3ccc(F)cc3)c2c1=O)c1ccccc1C | 72%
Cc1cn2c(=O)cc(COc3ccccc3NC(=O)c3ccco3)nc2s1 | 83%
O=C1CCSc2ccc(S(=O)(=O)Nc3cccc(C(F)(F)F)c3)cc2N1 | -4% (active)
Cc1cc(C)c(C#N)c(NC2CCCCC2)n1 | 92%
O=C(NCC(c1ccco1)S(=O)(=O)c1ccc(Cl)cc1)c1ccc(C(F)(F)F)cc1 (stereo unspecified) | -1% (active)
CC(C)N(Cc1nc(-c2ccc(Cl)cc2)no1)C(=O)c1ccco1 | 76%
CCOC(=O)Cn1c(=O)n(CC2CCCO2)c2nc(-c3ccc(OCC)cc3)nc(C(N)=O)c21 (stereo unspecified) | -4% (active)
CCc1ccc(NC(=O)CCn2cnc3ccccc3c2=O)cc1 | 72%
CCNS(=O)(=O)c1ccc(S(=O)(=O)N(Cc2ccccn2)C2CCCCC2)cc1 | 107%
Cc1ccc2nc(CSc3nnc(NC(=O)CC(C)C)s3)cc(=O)n2c1 | 60%
O=C(NC1CC(=O)N(c2ccccc2)C1)c1ccc(S(=O)(=O)N2CCCCC2)cc1 (stereo unspecified) | -1% (active)
COc1ccc(CNC(=O)c2cc(-c3ccc(C)c(C)c3)n[nH]2)cc1 | 67%
CCCCNC(=O)c1cnc2c(-c3ccc(OCC)c(OCC)c3)c(C)nn2c1-c1ccccc1 | 80%
NC1=NC(c2cccc(Cl)c2)n2c(nc3ccccc32)N1 (stereo unspecified) | 97%
COc1ccc(CCC(=O)NCc2ccc3c(c2)CCN3C(=O)c2cccc(C)c2)cc1 | 67%
CC(C)CCNC(=O)c1cc2cc(S(=O)(=O)N3CCCCC3)ccc2n1C | 74%
O=C1NC(=O)C(Nc2cccc3ccccc23)S1 (stereo unspecified) | 104%
CCN(CC)S(=O)(=O)N1CCN(S(=O)(=O)N2CCOCC2)CC1 | 118%

SMILES | survival
Cc1ccc(-c2nc3ccccn3c2Nc2ccc3c(c2)OCCO3)o1 | 62%
COc1ccc(N2CCN(c3ncnc4c3nnn4C)CC2)cc1 | -2% (active)
CCN1c2ccccc2-c2nc(SCC(=O)NCc3ccc(C)cc3)ncc2S1(=O)=O | 79%
CCC(Sc1nnc(C)n2c1cc1sccc12)C(=O)Nc1ccccc1F (stereo unspecified) | 79%
CC(C)(C)OC(=O)N1CCC(c2nnc(SCc3ccccc3Cl)o2)CC1 | -2% (active)
CC(C)Cn1c(-c2ccccc2Cl)nc2ccccc21 | 26% (active)
CC(C)CNS(=O)(=O)c1ccccc1 | 120%
CN1CCN(c2ncc3c(n2)CCN(Cc2cc(Br)cs2)C3)CC1 | 129%
CCc1nc2ccccc2n1CCCCOc1ccc(Cl)cc1 | 2% (active)
CC1=NN(C(C#N)c2ccccc2)C(C)(C)C1 (stereo unspecified) | 113%
CCCCN(CC)CCNC(=O)c1cn(CCOC)c(=O)c2c1c1ccccc1n2C | 89%
COC(=O)c1ccc(Cn2nc(-c3ccc(C)cc3)ccc2=O)cc1 | 145%
COc1cccc(N2CCN(Cc3nnc(-c4ccc5c(c4)OCO5)o3)CC2)c1 | 102%
CCOc1ccc(CCNC(=O)Cn2c(C)c3cnn(-c4ccccc4)c(=O)c3c2C)cc1 | 95%
COc1ccc(CNC(=O)CN2C(=O)COc3ccc(S(=O)(=O)Nc4ccccc4)cc32)cc1 | 87%
CCC1CCc2nc3sc(C(=O)Nc4ccc(F)cc4F)c(N)c3cc2C1 (stereo unspecified) | 92%
Cc1cccc(NC(c2nnc(-c3ccccc3)o2)c2ccc(F)cc2Cl)c1C (stereo unspecified) | 55%
COc1cccc(CC(=O)NCc2ccc3c(c2)CCN3C(C)=O)c1 | 71%

From PubChem BioAssay AID463173 (ICCB-Longwood Screening Facility, Harvard Medical School, 2010)
